Source: PubChem
ALOX12 inh: ALOX12 (human) lipoxygenase inhibition. purified 12hLO, xylenol orange hydroperoxide absorbance. hit rate 1.1% among 580,000. Potency, µM (top dose mostly 108 µM), inactives show top-dose activity change, negative = inhibition, usual class: inhibitors. P18054. AID 1671190; also: % is scaled to controls: 0 for no effect and ±100 for the full control effect
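Purified human 12hLO (150 nM final) in 25 mM Hepes, 0.01% Triton X-100, pH 7.0 was preincubated 15 min at room temperature with compound. Then 40 uM arachidonic acid was added, 30 min. Hydroperoxide was read by Fe-XO absorbance ratio 573/405 nm.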
Sfp PPTase inh: blocks B. subtilis Sfp PPTase activity; Potency, µM, without a hit: largest response in the series, negative = inhibition, actives largely listed as inhibitors; Biochemical Sfp PPTase activity, qHTS; hit rate 3.5% among 310,000; Q9F4F7;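 also: the enzyme is Sfp with the accession as filed and its product quenches rhodamine fluorescence; 0% = enzyme reaction without inhibitor and -100% = no enzyme wells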
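After 15 min at room temperature with compound, 15 nM Sfp received 5 uM rhodamine-CoA plus 12.5 uM BHQ-2-ybbR (50 mM Hepes pH 7.6, 10 mM MgCl2). Rate came from the fluorescence difference over 30 min, ex 525/em 598 nm.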
JMJD2A Tudor: blocks the human JMJD2A Tudor domain. O75164. Potency, µM (highest dose often 114 µM), without a hit: top-dose activity change, negative = inhibition, usual class: inhibitors. AlphaScreen JMJD2A-Tudor / H3K4me3 peptide binding. hit rate 4.4% among 390,000; also: % is scaled to controls: 0 for no effect and ±100 for the full control effect; nearly all actives have a fitted effect of over 50% in size
HP1b chromo inh: HP1-beta chromodomain-methylated histone interaction inhibition; P83916; AlphaScreen HP1-beta / biotin-H3K9me3 peptide binding; Potency, µM (titrated, usually from 114 µM), for the others: top-dose activity change, negative = inhibition, usual class: inhibitors; hit rate 0.56% among 390,000; AID 540317; also: nearly all actives have a fitted effect of over 70% in size
Target sequence (P83916 whole entry, looked up): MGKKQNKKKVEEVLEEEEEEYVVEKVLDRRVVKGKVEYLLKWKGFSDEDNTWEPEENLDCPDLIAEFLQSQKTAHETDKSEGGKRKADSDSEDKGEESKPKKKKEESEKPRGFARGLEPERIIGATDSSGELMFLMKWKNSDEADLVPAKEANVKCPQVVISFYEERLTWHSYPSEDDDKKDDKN
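Compound inhibition of the preformed complex between 50 nM HP1-beta and 50 nM biotinylated H3K9me3 peptide was read by AlphaScreen. Buffer was PBS pH 7.4 with 0.01% Tween-20. Incubations ran 30 min at room temperature, with 10 ug/mL donor/acceptor beads.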
G9a inh: inhibitors of human histone lysine methyltransferase G9a; Potency, µM (top dose mostly 102 µM), for the others: top-dose activity, negative = inhibition, hits mostly inhibitors; AID 504332; G9a H3K9 monomethylation, AlphaScreen, 2 h; Q96KQ7; hit rate 8.8% among 350,000; also: % is scaled to controls: 0 for no effect and ±100 for the full control effect; nearly all actives have a fitted effect of over 75% in size
Target sequence (Q96KQ7 913-1193 limits assumed): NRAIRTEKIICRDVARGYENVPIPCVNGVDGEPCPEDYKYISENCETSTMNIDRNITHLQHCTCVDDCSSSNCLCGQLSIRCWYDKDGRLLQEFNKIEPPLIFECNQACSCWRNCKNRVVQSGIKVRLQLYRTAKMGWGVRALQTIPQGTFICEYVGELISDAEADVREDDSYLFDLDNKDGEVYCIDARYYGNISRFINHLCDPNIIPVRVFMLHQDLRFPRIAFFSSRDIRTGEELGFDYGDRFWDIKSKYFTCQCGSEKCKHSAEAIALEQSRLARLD
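G9a (20 nM) preincubated 15 min RT with compounds, then 500 nM biotinylated H3K9 peptide and 20 uM SAM added; 2 h RT reaction. Monomethyl-H3K9 product detected by AlphaScreen with anti-H3K9me1 antibody, streptavidin donor and anti-rabbit IgG acceptor beads.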
BAZ2B block: BAZ2B (human) inhibition; Q9UIF8; Potency, µM (series often up to 114 µM), for the others: top-dose activity change, negative = inhibition, actives largely listed as inhibitors; hit rate 4.4% among 360,000; AlphaScreen BAZ2B-H3K14Ac peptide displacement; also: % is scaled to controls: 0 for no effect and ±100 for the full control effect; nearly all actives have a fitted effect of over 60% in size
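Inhibition is scored as reduced AlphaScreen emission. The BAZ2B/b-H3(5-23)K14Ac complex (50 nM each) in PBS pH 7.4, 0.01% Tween-20 meets compound (up to 110 uM) for 30 min at RT before bead addition.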
The depositor's hits bear a star; [ ] = remark or other dose. Sampled rows, rich in hits. Any-hit rate of the full collection: about 8.7%. Calls follow the shape of the dose curve; as a rule, active = well fitted curve in the direction sought with a large enough effect; inconclusive = small, poorly fitted or top-dose-only effect, or another doubt; inactive = no such curve, though single readings can be large; an effect the other way counts as inactive or inconclusive. Potency is read from the fitted curve at half-maximal effect.

What do the screens show for `Cc1cc(OCC(=O)OCC(=O)N2c3ccccc3NC(=O)C2(C)C)ccc1Cl`?
ALOX12 inh: inactive; JMJD2A Tudor: inconclusive; HP1b chromo inh: 2.1%; G9a inh: 18.4%[12.7 µM]; BAZ2B block: 79.4µM*

How did CCN(Cc1ccccc1)S(=O)(=O)c1ccc(C(=O)N(CCCN(C)C)c2nc3c(F)cccc3s2)cc1 do in these assays?
ALOX12 inh: inconclusive; Sfp PPTase inh: 79.4µM*; JMJD2A Tudor: inconclusive; HP1b chromo inh: -6.9%; G9a inh: inconclusive; BAZ2B block: inconclusive

Results for CC(C)(C)N(Cc1ccccc1)C(=O)CSc1ncn[nH]1 ?
ALOX12 inh: -2.3%; Sfp PPTase inh: 11.8%; JMJD2A Tudor: -2.7%; HP1b chromo inh: 26.5%; G9a inh: -4.8%; BAZ2B block: -14.5%

How did Cc1ccc(/C=C/C(=O)OCC(=O)N(CC(C)C)c2c(N)n(Cc3ccccc3)c(=O)[nH]c2=O)o1 do in these assays?
ALOX12 inh: -15.0%; JMJD2A Tudor: -25.0%; HP1b chromo inh: -2.7%; G9a inh: -6.8%[0.501 µM]; BAZ2B block: 4.4%

What do the screens show for `Cc1ccc(S(=O)(=O)CCC(=O)Nc2nc(-c3ccccn3)cs2)cc1`?
ALOX12 inh: 182.5%; JMJD2A Tudor: 89.1µM*; HP1b chromo inh: 43.5%; G9a inh: 15.2%[12.7 µM]; BAZ2B block: inconclusive

What do the screens show for `CC(Sc1c(Cl)cccc1Cl)C(=O)c1ccc2c(c1)CCC2` (stereo unspecified)?
ALOX12 inh: 29.6%

What do the screens show for `COc1ccc(-c2cc(C)no2)cc1S(=O)(=O)N1CC(C)Oc2ccccc21` (stereo unspecified)?
ALOX12 inh: -16.6%; JMJD2A Tudor: -17.5%; HP1b chromo inh: 13.9%; G9a inh: -19.9%[59 µM]; BAZ2B block: inconclusive

What do the screens show for `CN(Cc1cnccn1)Cc1c(C(=O)N2CCc3ccccc3C2)nc2ccc(Cl)cn12`?
ALOX12 inh: -4.1%; Sfp PPTase inh: inconclusive; JMJD2A Tudor: -19.3%; HP1b chromo inh: 37.3%; G9a inh: -11.1%[12.7 µM]; BAZ2B block: -32.1%

What do the screens show for `CC1(C)C(=O)Nc2ccccc2N1C(=O)COC(=O)c1ccc(NC(N)=O)cc1`?
JMJD2A Tudor: -19.7%; HP1b chromo inh: 8.7%; G9a inh: 35.5µM*; BAZ2B block: -9.6%

How did COCCNC(=O)CCCC(=O)NCCOC do in these assays?
ALOX12 inh: -13.0%; Sfp PPTase inh: 7.9%; JMJD2A Tudor: 25.1µM*; HP1b chromo inh: 51.1%; G9a inh: 19.9%[59 µM]; BAZ2B block: 7.7%

What do the screens show for `COc1ccc(S(=O)(=O)N2CCN(Cc3cccc(F)c3)CC2)cc1`?
ALOX12 inh: -25.5%; JMJD2A Tudor: 3.16µM*; HP1b chromo inh: inconclusive

What do the screens show for `CCN(CC)CC12CC3CCC(CC(C3)C1)C2`?
ALOX12 inh: -3.3%

Results for COC(=O)[C@@]12CCCN1[C@H](c1ccc(-c3ccc(F)cc3)cc1)[C@H]1C(=O)N(C)C(=O)[C@H]12 ?
ALOX12 inh: -11.1%; JMJD2A Tudor: -28.1%; HP1b chromo inh: 32.6%; G9a inh: -3.3%[2.33 µM]; BAZ2B block: 70.8µM*

What do the screens show for `CCC(C)NC(=O)C(NC(=O)c1ccc(C)cc1)C1CCN(C(=O)c2ccccc2C)CC1` (stereo unspecified)?
ALOX12 inh: 13.9%

What do the screens show for `COc1ccc(OCC(=O)NNC(=S)NC(=O)C2CCCCC2)cc1`?
ALOX12 inh: inconclusive; Sfp PPTase inh: 10.9%; G9a inh: 12.6µM*; BAZ2B block: -7.1%

How did COc1ccc(S(=O)(=O)Nc2c(C(=O)O)[nH]c3ccccc23)cc1OC do in these assays?
ALOX12 inh: inconclusive; Sfp PPTase inh: inconclusive; JMJD2A Tudor: inconclusive; HP1b chromo inh: -13.6%; G9a inh: 12.6µM*; BAZ2B block: inconclusive

Results for COc1cc(C2c3cc4c(cc3OC(NNC(N)=O)C2C)OCO4)cc(OC)c1OC (stereo unspecified) ?
ALOX12 inh: -18.5%; JMJD2A Tudor: -18.1%; HP1b chromo inh: 12.5%

How did CCOC(=O)c1sc(NC(=O)Nc2cccc(Cl)c2)nc1C do in these assays?
ALOX12 inh: -5.8%
